Experimental findings from PubChem BioAssay are described below.

SMILES strings stand for the structures. Records with an inconclusive call do not appear. Activity calls are given as the source filed them.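 How the source made its calls, unless noted: active means thallium flux through the channel raised or lowered by more than 3 SD from vehicle-only wells, actives on both sides; inactive means the rest.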

Assay [1] can be described thus: blockers of polyQ-driven CASP3 activation – cell-based (AID 1583). Particulars: polyglutamine-induced caspase-3 activation, cell assay; stronger effect = higher value;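 tested at 10 µM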.
Assay [2] is described as follows: compounds altering circadian rhythm period length – cell-based, LOPAC library, luminescence reporter (AID 2774; call rule not given here;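 further: values are relative to mean of DMSO wells on each plate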). The following applies: circadian reporter cells, at 7 µM, actives lie on both sides.
The nature of assay [3]: compounds altering viability of human ES cells (AID 493140; call rule not given here;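 further: cells exposed to compounds for four days before counting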). The following applies: human embryonic stem cell survival screen; stronger effect = higher value.
A short description of assay [4]: blockers of cellular phospholipid synthesis – cell-based, LOPAC library, screen 4, primary screen (AID 1347384; call rule not given here). Particulars: animal cells, phospholipid biosynthesis inhibition screen; at 10 µM.
A further assay deals with F380Y/beta1. In words: BK channel mutant inhibitors and activators – cell-based, U2OS BacMam, thallium flux, beta subunits, selectivity assay, profiling panel (AID 1259406).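 Further: initial slope of Thallos dye fluorescence rise after thallium is added; log ratio against the mean of 0.3% DMSO vehicle wells on the same plate.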 The following applies: U2OS BacMam BK variants, at 30 µM.
In another assay the test system is F380Y/beta4. The assay is described as above. Particulars: U2OS BacMam BK variants, at 30 µM.
A further assay deals with R275C/beta4. The description is as above. Particulars: U2OS BacMam BK variants, at 30 µM.
Another assay relates to R275C/Slo1WT/beta2. Described as above. The following applies: U2OS BacMam BK variants, at 30 µM.
For assay [5], the system named is Neuropilin-2 / VEGF-C interaction (human). In words: small molecules blocking Neuropilin-2/VEGF-C interaction – biochemical, microplate binding format, z-score (AID 743281; call rule not given here). Particulars: microplate NRP2/VEGF-C binding assay; stronger effect = lower value.
A short description of assay [6]: viability loss in pontine glioma line – cell-based, JHH-DIPG-1, MIPE4.0, CellTiter-Glo, qHTS, dose response (AID 1347062; cut-off not given, nearly all actives have AC50 up to about 27 µM). Particulars: JHH-DIPG-1 viability, CellTiter-Glo ATP luminescence. A general note: In ATP-based viability assays light output follows the ATP content of the culture.
A short description of assay [7]: compounds altering HSF1 focus formation in cells – imaging, Selleck Cancer Library (AID 1347162; in the data active means plate-normalised HSF1 focus index below about 0.46). Particulars: human cells, HSF1 nuclear foci imaging, at 10 µM; SSMD: measured here: HSF1 foci SSMD mean; cell count: measured here: cell number; plate-normalised HSF1 focus index: stronger effect = lower value.
Assay [8] can be described thus: growth inhibition of DIPG cells – cell-based, MIPE4.0 library, CellTiter-Glo luminescence, qHTS (AID 1347066; cut-off not given, nearly all actives have AC50 up to about 30 µM;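 further: cells exposed to compound for 48 hours before readout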). Particulars: SU-DIPG-VI viability, CellTiter-Glo ATP luminescence.
Assay [9] deals with ATP-dependent translocase ABCB1 (Homo sapiens) (UniProt P08183). The assay is described as follows: P-glycoprotein substrate transport blockade – cell-based (AID 377; in the data active means fluorescence slope change above about 50%). The following applies: MDR1-expressing cells, fluorescent substrate accumulation slope; stronger effect = higher value; concentration not given here.
Chain of ATP-dependent translocase ABCB1 (Homo sapiens) (P08183 whole entry, looked up): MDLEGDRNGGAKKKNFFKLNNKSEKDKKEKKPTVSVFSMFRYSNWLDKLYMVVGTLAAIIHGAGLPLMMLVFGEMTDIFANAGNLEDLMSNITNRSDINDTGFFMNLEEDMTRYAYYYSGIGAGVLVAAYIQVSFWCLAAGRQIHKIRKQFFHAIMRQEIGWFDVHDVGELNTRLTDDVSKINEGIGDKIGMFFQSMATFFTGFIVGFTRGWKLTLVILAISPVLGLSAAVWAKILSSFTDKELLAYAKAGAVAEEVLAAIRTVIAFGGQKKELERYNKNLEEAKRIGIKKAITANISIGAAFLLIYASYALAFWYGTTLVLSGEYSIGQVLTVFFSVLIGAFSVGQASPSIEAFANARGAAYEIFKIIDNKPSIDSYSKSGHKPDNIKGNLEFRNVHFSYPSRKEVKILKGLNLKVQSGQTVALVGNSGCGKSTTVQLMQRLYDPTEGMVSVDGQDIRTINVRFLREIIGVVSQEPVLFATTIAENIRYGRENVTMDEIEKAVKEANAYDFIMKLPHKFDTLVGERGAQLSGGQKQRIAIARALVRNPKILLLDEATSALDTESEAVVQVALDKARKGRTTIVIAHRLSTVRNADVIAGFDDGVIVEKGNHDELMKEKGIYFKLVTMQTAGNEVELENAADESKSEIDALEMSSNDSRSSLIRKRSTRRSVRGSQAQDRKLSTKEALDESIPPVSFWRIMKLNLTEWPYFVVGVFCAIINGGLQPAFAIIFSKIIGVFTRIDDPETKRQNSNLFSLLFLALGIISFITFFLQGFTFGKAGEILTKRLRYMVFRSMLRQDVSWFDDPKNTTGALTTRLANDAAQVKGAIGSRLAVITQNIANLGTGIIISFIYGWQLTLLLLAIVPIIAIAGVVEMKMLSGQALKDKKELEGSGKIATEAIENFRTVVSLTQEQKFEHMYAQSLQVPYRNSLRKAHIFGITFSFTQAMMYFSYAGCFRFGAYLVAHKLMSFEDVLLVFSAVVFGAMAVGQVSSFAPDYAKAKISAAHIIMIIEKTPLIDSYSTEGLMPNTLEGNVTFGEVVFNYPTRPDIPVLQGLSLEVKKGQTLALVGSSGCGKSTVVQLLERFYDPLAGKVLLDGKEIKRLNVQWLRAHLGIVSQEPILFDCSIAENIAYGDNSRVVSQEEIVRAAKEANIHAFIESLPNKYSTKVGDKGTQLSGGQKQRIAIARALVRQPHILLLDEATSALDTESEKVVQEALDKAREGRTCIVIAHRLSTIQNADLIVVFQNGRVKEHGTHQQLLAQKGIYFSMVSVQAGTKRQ

By inhibition is commonly meant how much of the control response was suppressed. Consider `CC(CCc1ccccc1)NCC(O)c1ccc(O)c(C(N)=O)c1` (stereo not drawn), for which the inhibition in [1] is 1.38%. For the same molecule, the period change in assay [2] was -0.45 h (inactive). In addition, the survival in assay [3] is 19.1 (inactive). For the same molecule, the molecule was classed as inactive in assay [4]. Moreover, the log fold change Tl+ flux was 0.0226 (inactive) with F380Y/beta1, 0.0997 (inactive) in the assay with F380Y/beta4, 0.0314 (inactive) with R275C/beta4 and -0.0367 (inactive) in the assay with R275C/Slo1WT/beta2.

For the molecule `CC(=O)OCC(=O)[C@@]1(O)CC[C@H]2[C@@H]3C[C@H](C)C4=CC(=O)C=C[C@]4(C)[C@H]3[C@@H](O)C[C@@]21C`, the log fold change Tl+ flux in the assay with F380Y/beta1 is 0.0602 (inactive); in the assay on F380Y/beta4, 0.0393 (inactive); with R275C/beta4, 0.0801 (inactive); in the assay with R275C/Slo1WT/beta2 it was 0.0333 (inactive).

With `Nc1ccn([C@@H]2O[C@H](CO)[C@@H](O)C2O)c(=O)n1` (stereo partly drawn), the z-score in assay [5] was 0.042 (inactive). Also, the molecule was called inactive in [6]. Moreover, in assay [7], the SSMD was -7.27, the cell count was determined as 7440 and the plate-normalised HSF1 focus index is 0.739 (inactive). In addition, the result in [4] was inactive.

Take `CC1(C)SC2C(NC(=O)COc3ccccc3)C(=O)N2C1C(=O)O` (stereo not drawn): the log fold change Tl+ flux is 0.027 (inactive) with F380Y/beta1, -0.00549 (inactive) in the assay with F380Y/beta4, 0.0174 (inactive) with R275C/beta4 and 0.0607 (inactive) in the assay on R275C/Slo1WT/beta2.

For `CCCc1nc(C(C)(C)O)c(C(=O)OCc2oc(=O)oc2C)n1Cc1ccc(-c2ccccc2-c2nn[nH]n2)cc1`, the result in assay [5] was inactive.

Consider `CC(=O)OCC(=O)[C@@]1(O)CC[C@H]2[C@@H]3CCC4=CC(=O)CC[C@]4(C)[C@H]3[C@@H](O)C[C@@]21C`, for which the log fold change Tl+ flux with F380Y/beta1 was -0.0206 (inactive); in the assay with F380Y/beta4, 0.0297 (inactive); in the assay on R275C/beta4, -0.0187 (inactive); with R275C/Slo1WT/beta2, -0.0133 (inactive).

As to `CC(=O)O[C@]1(C(C)=O)CC[C@H]2[C@@H]3C[C@H](C)C4=CC(=O)CC[C@]4(C)[C@H]3CC[C@@]21C`, the molecule was classed as inactive in assay [6] and in assay [8]. The log fold change Tl+ flux is 0.0192 (inactive) in the assay with F380Y/beta1, -0.000109 (inactive) in the assay with F380Y/beta4, 0.0252 (inactive) in the assay on R275C/beta4 and 0.0102 (inactive) with R275C/Slo1WT/beta2.

For the molecule `CN=C(N)NCCC[C@H](N)C(=O)O`, the period change in assay [2] is -0.035 h (inactive). In addition, the z-score in assay [5] is -0.991 (inactive). For the same molecule, in assay [4], the result was inactive.

On to `C=CC1=C(C(=O)O)N2C(=O)[C@@H](NC(=O)/C(=N\O)c3csc(N)n3)[C@H]2SC1` (stereo in doubt), for which the molecule was classed as inactive in assay [5], in assay [6] and in assay [8].

Consider `COc1ccc(-c2oc3c(CC=C(C)C)c(O[C@@H]4O[C@H](CO)[C@@H](O)[C@H](O)[C@H]4O)cc(O)c3c(=O)c2O[C@@H]2O[C@@H](C)[C@H](O)[C@@H](O)[C@H]2O)cc1`, for which, in assay [5], the z-score was 0.976 (inactive). Further, the log fold change Tl+ flux with F380Y/beta1 was 0.00909 (inactive); in the assay on F380Y/beta4, -0.0291 (inactive); in the assay with R275C/beta4 it was -0.0348 (inactive); in the assay on R275C/Slo1WT/beta2, 0.0155 (inactive).

As to `CC(C)[N+]1(C)C2CCC1CC(OC(=O)C(CO)c1ccccc1)C2` (stereo not drawn), the survival in assay [3] is 16.6 (inactive). Also, in assay [8], the outcome was inactive. For the same molecule, the log fold change Tl+ flux in the assay on F380Y/beta1 is 0.0263 (inactive); in the assay with F380Y/beta4, 0.0435 (inactive); with R275C/beta4, 0.0153 (inactive); in the assay with R275C/Slo1WT/beta2, -0.0119 (inactive).

For `Cn1cc[nH]c1=S`, the fluorescence slope change in assay [9] is 21.6% (inactive). In addition, the inhibition in [1] was 14.9%. Further, in assay [3], the survival was 1.42 (inactive). Further, the log fold change Tl+ flux in the assay on F380Y/beta1 is -0.0456 (inactive); in the assay on F380Y/beta4 it was 0.0112 (inactive); in the assay on R275C/beta4, 0.0185 (inactive); with R275C/Slo1WT/beta2, 0.019 (inactive).

For the molecule `CON=C(C(=O)NC1C(=O)N2C(C(=O)O)=C(COC(C)=O)CSC12)c1csc(N)n1` (stereo not drawn), the log fold change Tl+ flux in the assay on F380Y/beta1 is -0.0319 (inactive); in the assay on F380Y/beta4, 0.0152 (inactive); in the assay on R275C/beta4 it was -0.0222 (inactive); with R275C/Slo1WT/beta2 it was -0.0319 (inactive).

Regarding `C#C[C@]1(O)CC[C@H]2[C@@H]3CCC4=CC(=O)CC[C@@H]4[C@H]3CC[C@@]21C`, the survival in assay [3] was 14.7 (inactive). The log fold change Tl+ flux was 0.0886 (inactive) in the assay with F380Y/beta1, 0.0669 (inactive) with F380Y/beta4, -0.0715 (inactive) with R275C/beta4 and -0.0385 (inactive) with R275C/Slo1WT/beta2.

Turning to `CC(=O)N=c1sc(S(N)(=O)=O)nn1C`, the fluorescence slope change in assay [9] is 65.4% (active). In assay [1], this molecule had an inhibition of 0.15%. Moreover, the survival in assay [3] was 5.08 (inactive). The log fold change Tl+ flux was -0.0785 (inactive) with F380Y/beta1, 0.0268 (inactive) with F380Y/beta4, -0.0118 (inactive) in the assay on R275C/beta4 and -0.0121 (inactive) with R275C/Slo1WT/beta2.

On to `CCN1CCN(C(=O)N[C@@H](C(=O)N[C@@H]2C(=O)N3[C@@H]2SC(C)(C)[C@@H]3C(=O)O)c2ccccc2)C(=O)C1=O`, for which, in [9], the fluorescence slope change is 1.5% (inactive). Further, the survival in [3] is 1.83 (inactive). Further, the log fold change Tl+ flux was 0.00225 (inactive) with F380Y/beta1, -0.0114 (inactive) in the assay on F380Y/beta4, 0.0304 (inactive) in the assay on R275C/beta4 and 0.0399 (inactive) in the assay on R275C/Slo1WT/beta2.

Broadly, the AC50 is the concentration giving half of the maximal activity seen. Turning to `CC/C(=C(\c1ccccc1)c1ccc(OCCN(C)C)cc1)c1ccccc1`, the fluorescence slope change in assay [9] is 142% (active). In [1], the inhibition was 22.9%. For the same molecule, the period change in assay [2] was 0.115 h (inactive). Besides, in assay [3], the survival is 6.5 (inactive). For the same molecule, the AC50 in [8] was 23.5 µM (active). In addition, in assay [7], the SSMD is -8.19, the cell count stood at 3320 and the plate-normalised HSF1 focus index was 0.591 (inactive). Further, the result in assay [4] was inactive.
